# The campaign covered roughly 360,000 compounds. About 1,700 (0.47%) were called active. For the sample, actives were picked, then their nearest neighbours and some compounds at random. A number with no mark means an inactive call. Cut-off read from the data, not from the text of the source: active = activation above about 15%; inactive = the rest.
# Assay: counter-screen for M1 agonists: effect in parental CHO-K1 cells (AID 602248);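 note: untransfected CHO-K1 host cells lacking M1 receptor as counterscreen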
# Details: Fluo-8 calcium fluorescence, at 3 µM, stronger effect = higher value, scaled to maximal ATP response, vehicle zero
row,SMILES,activation
1,CC1CCCCC12NC(=O)N(CC(=O)OCc1c(F)cccc1Cl)C2=O (stereo unspecified),21.8% (active)
2,C=C(C)CSc1nnc(-c2ccc(C)cc2)n1N,0.17%
3,O=C(CCCN1CCc2[nH]c3ccc(F)cc3c2C1)c1ccc(F)cc1,24% (active)
4,COc1ccc(CN2C(=O)C(CC(=O)NC3CCCCC3)CC(C(=O)N3CCOCC3)=C2C)cc1 (stereo unspecified),0.65%
5,O=C(/C=C/c1c(Cl)cccc1Cl)NCc1ccccc1,0.05%
6,COc1ccc(NC(=O)CSc2nncc(=O)n2N)cc1OC,1.17%
7,CCSCc1nc(N)nc(NCCc2ccccc2)n1,15.5% (active)
8,O=C(CNCc1ccc(Cl)cc1)Nc1cccc(C(=O)O)c1,18.2% (active)
9,CN(C(=O)CC1C(=O)NCCN1Cc1ccc2ccccc2c1)C1CCOCC1 (stereo unspecified),0.91%
10,CCn1c(SCC(=O)Nc2ccccc2F)nc2c(c1=O)SC(C)C2 (stereo unspecified),3.19%
11,CCCOCC(O)CC(CC)C(=O)NNC(=S)Nc1ccccc1 (stereo unspecified),0.03%
12,CCn1c(CNC(=O)c2cc(OC)c(OC)c(OC)c2)cc2cc(C)ccc21,20.6% (active)
13,COc1cccc(C2c3[nH]c4ccccc4c3CCN2Cc2cccc(C)n2)c1 (stereo unspecified),1.31%
14,COc1ccc([C@H]2C[C@@H](n3cc(COC(=O)c4ccccc4)nn3)[C@H](O)CN2C(=O)c2cccs2)cc1,4.74%
15,O=C(NNC(=O)c1csc(-c2cccnc2)n1)Nc1ccc(Cl)cc1,0.53%
16,CCCn1c(=O)c2ccccc2n2c(SCC(=O)/C(C#N)=C(\C)N)nnc12,-0.17%
17,O=C(Nc1ccc(Cl)cc1)Nc1ccc(Oc2cccnc2)nc1,15.9% (active)
18,Cc1ccc(C)c(S(=O)(=O)N2CCN(CC(=O)Nc3ccc([N+](=O)[O-])cc3)CC2)c1,6.2%
19,CCN(CC)c1ccc2oc(=O)c(C)nc2c1,28.8% (active)
20,N#Cc1c(-c2ccc(F)cc2)cc(C2CC2)nc1SCC(=O)c1cccs1,0.07%
21,Cc1cc(C(=O)NNC(=S)Nc2ccccc2C)cs1,7.73%
22,COc1ccc(C)cc1NC(=O)C(OC(=O)c1cccc(S(=O)(=O)N(C)c2ccccc2)c1)c1ccccc1 (stereo unspecified),-0.35%
23,CCCc1ccc(OCC(=O)NNC(=S)NC(=O)c2ccco2)cc1,7.19%

row,SMILES,activation
1,Cc1nn(C(C)C(=O)N2CCOCC2)c(=O)c2nn(-c3ccccc3)c(C)c12 (stereo unspecified),2.09%
2,COc1ccc(Cl)cc1NC(=O)CN(C)Cc1ccc(OC)c(OC)c1,6.25%
3,N#CC1(Nc2ccc3c4c(cccc24)CC3)CCCCC1,41% (active)
4,CCN1C(=NCC(C)C)N[C@@H](CCc2ccccc2)[C@H](C(=O)NCC(C)C)[C@H]1C,0.45%
5,CN(C(=O)COC(=O)c1ccc(Br)o1)c1c(N)n(Cc2ccccc2)c(=O)[nH]c1=O,2.4%
6,c1ccc(C(=NNc2nc3ccccc3s2)c2ccccn2)cc1,15.9% (active)
7,CC(NC(=O)c1cccc2ccccc12)c1ccc2c(c1)CCCC2 (stereo unspecified),-0.03%
8,O=C(Nc1cc(Cl)ccc1N1CCOCC1)c1ccc(N2CCCC2=O)cc1,1.09%
9,Cc1ccc(C(=O)N2CCC(n3nccc3NC(=O)Nc3cccc(F)c3)CC2)cn1,1.73%
10,CSc1nc(C)nc2c1c(=O)n(C)c(=O)n2C,-0.23%
11,Cc1onc(-c2ccccc2)c1C(=O)N1CCN(S(=O)(=O)c2ccccc2C(F)(F)F)CC1,0.62%
12,O=C(Oc1ccc2c(c1)CCC2)N1CCOCC1,1.59%
13,CC(=O)NC(=S)Nc1ccc(NC(=S)NC(=O)c2ccc([N+](=O)[O-])cc2)cc1,24.5% (active)
14,CN(NC(=O)C1CC(=O)N(c2ccccc2)C1)C1=NS(=O)(=O)c2ccccc21 (stereo unspecified),-0.27%
15,CCOC(=O)N1CCN(C(=O)c2ccc3c(c2)N(Cc2ccc(C)cc2)CCS3)CC1,1.01%
16,C=CCSc1nsc(NC(=O)Nc2cccc(C(C)=O)c2)n1,15.8% (active)
17,CNC[C@H]1OCc2cnnn2CCCC(=O)N([C@H](C)CO)C[C@@H]1C,0.47%
18,CC(NC(=S)Nc1ccc(S(N)(=O)=O)cc1)c1ccc2c(c1)OCO2 (stereo unspecified),0.36%
19,CCN(Cc1nc2ccccc2c(=O)[nH]1)Cc1cc(=O)oc2cc(C)c(C)cc12,2.83%
20,C=CC(=O)OCCOCCOCCOCCOC(=O)C=C,0.44%
21,CCCC(C)C(=O)Nc1ccc(NC(C)=O)cc1 (stereo unspecified),-0.01%
22,CN1C(C)(C)CC(NC(=O)CCC(=O)NC2CC(C)(C)N(C)C(C)(C)C2)CC1(C)C,0.35%
23,Cc1ccc(S(=O)(=O)N(C)CC(=O)NCC(c2ccc(F)cc2)N2CCOCC2)cc1 (stereo unspecified),0.75%

row,SMILES,activation
1,O=C(Nc1ccccc1)c1ccc2nsnc2c1,-0.09%
2,COc1cc(C(=O)NCc2ccc(-n3cccc3)cc2)cc(OC)c1OC,7.89%
3,COc1ccc(CCNC(=O)C(=O)NCC2CCNCC2)cc1OC,1.91%
4,O=C(c1c(Cl)cccc1Cl)N1CCN(c2cccc3[nH]ccc23)CC1,2.17%
5,Cc1ccc(S(=O)(=O)NC(C)C(=O)Nc2ccccc2C(=O)N2CCCC2)cc1 (stereo unspecified),-0.4%
6,O=C(COc1ccccc1[N+](=O)[O-])NC1CC1,1.25%
7,COc1ccc(NC2CCCN(C(=O)c3ccncc3)C2)cc1 (stereo unspecified),0.4%
8,O=C1Nc2ccccc2NC(c2ccc3c(c2)OCO3)=C1N(Cc1ccc(F)cc1)C(=O)c1ccco1,1.41%
9,CC(C)CNC(=S)NNC(=O)c1ccccc1OC(F)F,0.18%
10,O=C(O)/C=C/c1ccc(S(=O)(=O)N2CCCCCC2)cc1,-0.04%
11,CC(=O)N1CCCc2cc(S(=O)(=O)N3CCCC(C(=O)N4CCN(c5cccc(Cl)c5)CC4)C3)ccc21 (stereo unspecified),19.9% (active)
12,CN1CCN(CCNC(=O)Nc2ccc([N+](=O)[O-])cc2)CC1,0.55%
13,CCc1cc2c(N3CCN(c4nnc(CC)s4)CC3)ncnc2s1,3.43%
14,COc1cc(NC(=O)NCC2CCN(Cc3ccc(C)cc3)CC2)cc(OC)c1OC,1.36%
15,NC(=O)C1=C[C@H](c2csc3ccccc23)C[C@H](OCc2ccc(CO)cc2)O1,15.6% (active)
16,Cc1cccc(C2c3[nH]c4ccccc4c3CCN2C(=O)c2cc(-c3cccn3C)n[nH]2)n1 (stereo unspecified),0.16%
17,Cc1ccc(S(=O)(=O)Nc2nc(CN3CCOCC3)nc3sc(C)c(C)c23)cc1,0.12%
18,COc1ccc(C(=O)CSc2nnnn2C)c(OC)c1,-0.15%
19,O=C(NCc1cccs1)C(=O)NCC1OCCCN1S(=O)(=O)c1ccc(F)cc1 (stereo unspecified),-0.04%
20,NC(=O)c1ccc(NC(=O)COC(=O)c2c3c(nc4ccccc24)/C(=C\c2ccc4c(c2)OCO4)CCC3)cc1,28.9% (active)
21,Cn1c(SCC(=O)N2CCOCC2)nnc1-c1ccc2ncccc2c1,0.63%
22,CCOC(=O)C1CCN(Cc2ccc(-c3ccccc3)cc2)CC1,2.64%
23,CC(C)(C)S(=O)(=O)N1Cc2cc(CO)cc(CCO)c2[C@H]1CCO,0.36%

row,SMILES,activation
1,N=c1n(Cc2ccc(Cl)cc2)c2ccccc2n1CC(O)c1ccco1 (stereo unspecified),1.71%
2,N#Cc1c(-c2ccccc2)c(-c2ccccc2)n[nH]c1=O,-0.04%
3,Cc1ccc(NC(=O)COC(=O)CCc2nc3ccccc3n2-c2ccccc2)c(C)c1,-0.22%
4,CCC(C)c1ccccc1N1CC(C(=O)N2CCN(S(=O)(=O)c3ccc(F)cc3)CC2)CC1=O (stereo unspecified),1.26%
5,Clc1ccc(CSc2nnc([C@@H]3CCCN3)o2)cc1,0.78%
6,Cc1ccc(C)c2c1cc(C)c1nnc(SCC(=O)Nc3cccc(C(=O)O)c3)n12,1.47%
7,CC(NC(=S)Nc1ccc(OC(F)F)cc1)c1ccc(F)cc1 (stereo unspecified),18.2% (active)
8,O=C(NCCc1ccccn1)c1cc(C(=O)C2CCCCC2)c[nH]1,0.74%
9,O=C(CSc1ccc(Cl)cc1)NC1CC1,-0.25%
10,Cc1ccc(-c2cccc([C@H]3[C@@H]4C=CC[C@@H](C)[C@@H]4C(=O)N3Cc3ccccc3)c2)cc1,0.28%
11,CCc1ccccc1NC(=O)CN(C)S(=O)(=O)c1ccc2c(c1)c(=O)n(C)c(=O)n2C,1.14%
12,NS(=O)(=O)c1ccc(NC(=O)COC(=O)c2c3c(nc4ccccc24)/C(=C\c2ccc4c(c2)OCO4)CCC3)cc1,17.2% (active)
13,CC(=O)Nc1ccc(NC(=S)NC(=O)c2ccc([N+](=O)[O-])c(C)c2)cc1,1.35%
14,CC(=O)Oc1ccc(-c2cccc(C(=O)N3CCCCC3)c2)cc1,2.44%
15,CN(CCO)C(=O)c1nc[nH]c1C(=O)N(C)Cc1ccccc1,0.53%
16,COc1ccc(CNC(=O)COC(=O)c2ccc(C)c(S(=O)(=O)N3CCOCC3)c2)cc1OC,3.58%
17,Cc1ccc(NS(=O)(=O)c2cn(C)c(=O)n(C)c2=O)c(C)c1,0.05%
18,CCSc1nsc(NC(=O)Nc2cccc(C(C)=O)c2)n1,16.5% (active)
19,CC1CCCCC12NC(=O)N(CC(=O)OCC(=O)NCc1ccc(F)cc1)C2=O (stereo unspecified),0.23%
20,O=C(NCc1ccco1)c1cccc(-c2ccc3nncn3c2)c1,0.29%
21,O=C(CN1C(=O)CSC1=O)N1CCCC(Nc2ccc(F)cc2)C1 (stereo unspecified),1.24%
22,CCC(=O)c1cc(F)ccc1OCC(=O)Nc1ccc2c(c1)OCCO2,0.59%

# — PubChem BioAssay AID602248 (The Scripps Research Institute Molecular Screening Center, 2012)
